# Publication PMC7862700, “An all-to-all approach to the identification of sequence-specific readers for epigenetic DNA modifications on cytosine”
# How the values were obtained:
# Experiment in all cases: DAPPL (digital affinity profiling via proximity ligation, sequencing); 10 mM Tris-HCl pH 7.5, 50 mM NaCl, 1 mM DTT, 4% glycerol, room temperature, 30 min; GST-TFs on glutathione beads, 16-mer random dsDNA library, 0.1% formaldehyde crosslink after washing; high values mean tight binding
# FEV = target: T1, FEV (Homo sapiens, UniProt Q99581 1-238); conditions: protein: recombinant; tags: N-terminal GST; dsDNA, one strand shown
# T1 sequence: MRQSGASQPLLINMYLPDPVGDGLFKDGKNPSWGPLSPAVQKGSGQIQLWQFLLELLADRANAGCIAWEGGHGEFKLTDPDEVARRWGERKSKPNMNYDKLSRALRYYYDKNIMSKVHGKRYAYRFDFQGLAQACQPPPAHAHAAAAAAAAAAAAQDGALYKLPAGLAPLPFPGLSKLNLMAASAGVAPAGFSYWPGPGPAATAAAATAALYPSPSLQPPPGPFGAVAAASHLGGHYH
# Outline: (§1)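 Each value of binding signal is a hexamer's read frequency for a factor divided by the same hexamer's frequency in the tag-only sample. Barcoded, bead-captured GST fusions of human transcription factors made in yeast were pooled with that sample and incubated with 200 nmole of a random double-stranded 16-mer DNA library in Tris/NaCl/DTT/glycerol buffer at room temperature for 30 min. Washing, 0.1% formaldehyde crosslinking, proximity ligation, PCR and Illumina NextSeq500 sequencing followed.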
# ETV5 = ETV5 (Homo sapiens, UniProt P41161 1-510); conditions: protein: recombinant; tags: N-terminal GST; dsDNA, one strand shown
# Outline: as §1
# HSF1 = HSF1 (Homo sapiens, UniProt Q00613 1-529); conditions: protein: recombinant; tags: N-terminal GST; chain copies: 3; dsDNA, one strand shown
# Outline: as §1
# SPIC = target: T2, SPIC (Homo sapiens, UniProt Q8N5J4 1-248); conditions: protein: recombinant; tags: N-terminal GST; dsDNA, one strand shown
# T2 sequence: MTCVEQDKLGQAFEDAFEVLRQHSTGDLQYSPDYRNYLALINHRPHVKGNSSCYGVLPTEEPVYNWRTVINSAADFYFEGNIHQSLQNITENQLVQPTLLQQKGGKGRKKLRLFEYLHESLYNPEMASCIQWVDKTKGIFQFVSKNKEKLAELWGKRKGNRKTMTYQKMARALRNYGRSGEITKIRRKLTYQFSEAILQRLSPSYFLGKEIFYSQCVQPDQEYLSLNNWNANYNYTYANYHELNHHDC
# Outline: as §1
# ELF4 = ELF4 (Homo sapiens, UniProt Q99607 1-663); conditions: protein: recombinant; tags: N-terminal GST; dsDNA, one strand shown
# Outline: as §1
# ELK4 = target: T3, ELK4 (Homo sapiens, UniProt P28324-2 1-405); conditions: protein: recombinant; tags: N-terminal GST; dsDNA, one strand shown
# T3 sequence: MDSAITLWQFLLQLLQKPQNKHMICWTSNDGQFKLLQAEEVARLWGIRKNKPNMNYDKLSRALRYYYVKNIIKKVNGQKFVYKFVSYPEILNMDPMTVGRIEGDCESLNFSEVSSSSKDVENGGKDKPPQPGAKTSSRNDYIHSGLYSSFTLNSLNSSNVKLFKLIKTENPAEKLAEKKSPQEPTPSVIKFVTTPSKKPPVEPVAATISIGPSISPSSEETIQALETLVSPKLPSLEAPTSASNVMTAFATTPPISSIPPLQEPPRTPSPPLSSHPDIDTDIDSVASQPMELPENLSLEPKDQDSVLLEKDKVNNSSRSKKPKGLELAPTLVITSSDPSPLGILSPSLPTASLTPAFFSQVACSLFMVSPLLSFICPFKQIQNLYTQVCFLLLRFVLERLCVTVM
# Outline: as §1
# ETV2 = target: T4, ETV2 (Homo sapiens, UniProt O00321 1-342); conditions: protein: recombinant; tags: N-terminal GST; dsDNA, one strand shown
# T4 sequence: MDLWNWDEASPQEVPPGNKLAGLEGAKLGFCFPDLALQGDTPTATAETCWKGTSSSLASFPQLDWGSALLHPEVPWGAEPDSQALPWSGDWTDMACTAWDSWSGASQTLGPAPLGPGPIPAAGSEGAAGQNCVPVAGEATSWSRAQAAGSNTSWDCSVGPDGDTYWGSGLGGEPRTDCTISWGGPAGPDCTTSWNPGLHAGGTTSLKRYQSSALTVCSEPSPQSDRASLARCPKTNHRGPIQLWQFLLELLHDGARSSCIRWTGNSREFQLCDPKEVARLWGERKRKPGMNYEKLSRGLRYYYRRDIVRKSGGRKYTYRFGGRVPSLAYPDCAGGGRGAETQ
# Outline: as §1
# ELF3 = target: T5, ELF3 (Homo sapiens, UniProt P78545 1-371); conditions: protein: recombinant; tags: N-terminal GST; dsDNA, one strand shown
# T5 sequence: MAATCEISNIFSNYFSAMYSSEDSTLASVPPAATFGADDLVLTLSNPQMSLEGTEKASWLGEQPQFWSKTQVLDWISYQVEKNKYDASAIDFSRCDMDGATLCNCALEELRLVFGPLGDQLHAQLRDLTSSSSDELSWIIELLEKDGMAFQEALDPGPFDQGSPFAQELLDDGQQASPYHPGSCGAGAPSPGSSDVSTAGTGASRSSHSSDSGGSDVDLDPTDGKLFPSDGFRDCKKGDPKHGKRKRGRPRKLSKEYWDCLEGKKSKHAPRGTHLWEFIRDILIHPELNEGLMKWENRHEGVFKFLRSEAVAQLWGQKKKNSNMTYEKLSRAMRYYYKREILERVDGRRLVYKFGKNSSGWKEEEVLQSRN
# Outline: as §1
# CRX = CRX (Homo sapiens, UniProt O43186 1-299); conditions: protein: recombinant; tags: N-terminal GST; dsDNA, one strand shown
# Outline: as §1
# ETV1 = ETV1 (Homo sapiens, UniProt P50549 1-477); conditions: protein: recombinant; tags: N-terminal GST; dsDNA, one strand shown
# Outline: as §1
# ERF = target: T6, ERF (Homo sapiens, UniProt P50548 1-548); conditions: protein: recombinant; tags: N-terminal GST; dsDNA, one strand shown
# T6 sequence: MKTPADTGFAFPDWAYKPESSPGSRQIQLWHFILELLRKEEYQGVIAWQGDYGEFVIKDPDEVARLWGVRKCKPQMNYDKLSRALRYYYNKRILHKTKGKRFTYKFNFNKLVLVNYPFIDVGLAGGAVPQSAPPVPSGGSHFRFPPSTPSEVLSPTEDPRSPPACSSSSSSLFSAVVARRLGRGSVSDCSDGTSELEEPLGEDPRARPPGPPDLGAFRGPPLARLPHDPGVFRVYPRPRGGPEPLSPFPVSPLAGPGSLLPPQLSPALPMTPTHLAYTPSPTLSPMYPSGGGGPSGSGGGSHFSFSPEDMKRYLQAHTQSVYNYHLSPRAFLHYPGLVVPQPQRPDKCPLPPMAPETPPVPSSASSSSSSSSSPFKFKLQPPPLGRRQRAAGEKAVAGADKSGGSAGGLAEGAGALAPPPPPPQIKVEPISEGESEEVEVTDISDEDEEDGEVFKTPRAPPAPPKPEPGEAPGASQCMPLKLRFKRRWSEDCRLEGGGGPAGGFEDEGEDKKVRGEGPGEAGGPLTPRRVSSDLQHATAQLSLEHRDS
# Outline: as §1
# ETV3L = target: T7, ETV3L (Homo sapiens, UniProt Q6ZN32 1-361); conditions: protein: recombinant; tags: N-terminal GST; dsDNA, one strand shown
# T7 sequence: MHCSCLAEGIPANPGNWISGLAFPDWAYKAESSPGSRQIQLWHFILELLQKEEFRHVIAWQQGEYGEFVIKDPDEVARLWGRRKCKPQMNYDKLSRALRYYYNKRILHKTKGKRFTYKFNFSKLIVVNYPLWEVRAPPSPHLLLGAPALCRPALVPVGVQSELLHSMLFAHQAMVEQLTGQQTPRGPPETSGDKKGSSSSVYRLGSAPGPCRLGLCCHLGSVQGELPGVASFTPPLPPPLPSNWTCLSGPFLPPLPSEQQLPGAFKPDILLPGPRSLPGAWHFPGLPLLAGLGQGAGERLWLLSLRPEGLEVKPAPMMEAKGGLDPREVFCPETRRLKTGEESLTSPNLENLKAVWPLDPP
# Outline: as §1
# ETS2 = target: T8, ETS2 (Homo sapiens, UniProt P15036 1-469); conditions: protein: recombinant; tags: N-terminal GST; dsDNA, one strand shown
# T8 sequence: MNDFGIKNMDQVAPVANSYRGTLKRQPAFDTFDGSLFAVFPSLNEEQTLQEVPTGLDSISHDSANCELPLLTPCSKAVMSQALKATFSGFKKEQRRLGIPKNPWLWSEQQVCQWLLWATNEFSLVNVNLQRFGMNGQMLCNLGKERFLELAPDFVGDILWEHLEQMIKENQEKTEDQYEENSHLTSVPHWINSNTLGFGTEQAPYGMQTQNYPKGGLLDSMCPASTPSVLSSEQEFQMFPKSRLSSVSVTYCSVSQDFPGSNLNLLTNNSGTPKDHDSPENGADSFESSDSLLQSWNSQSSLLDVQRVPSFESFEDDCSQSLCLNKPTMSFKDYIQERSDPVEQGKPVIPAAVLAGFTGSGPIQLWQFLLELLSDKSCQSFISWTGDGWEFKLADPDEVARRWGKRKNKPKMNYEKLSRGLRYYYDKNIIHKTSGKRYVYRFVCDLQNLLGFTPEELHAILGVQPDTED
# Outline: as §1
# SPDEF = target: T9, SPDEF (Homo sapiens, UniProt O95238 1-335); conditions: protein: recombinant; tags: N-terminal GST; dsDNA, one strand shown
# T9 sequence: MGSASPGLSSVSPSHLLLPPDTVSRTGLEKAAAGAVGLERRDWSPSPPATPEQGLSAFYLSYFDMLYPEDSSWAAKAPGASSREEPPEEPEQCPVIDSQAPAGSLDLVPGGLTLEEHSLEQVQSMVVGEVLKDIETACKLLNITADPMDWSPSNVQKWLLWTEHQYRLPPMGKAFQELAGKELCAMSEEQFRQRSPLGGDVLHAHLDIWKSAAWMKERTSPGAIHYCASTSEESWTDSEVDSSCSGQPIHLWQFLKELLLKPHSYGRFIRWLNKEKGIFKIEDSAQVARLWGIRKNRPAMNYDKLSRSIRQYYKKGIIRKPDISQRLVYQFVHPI
# Outline: as §1
# ETV7 = target: T10, ETV7 (Homo sapiens, UniProt Q9Y603 1-341); conditions: protein: recombinant; tags: N-terminal GST; dsDNA, one strand shown
# T10 sequence: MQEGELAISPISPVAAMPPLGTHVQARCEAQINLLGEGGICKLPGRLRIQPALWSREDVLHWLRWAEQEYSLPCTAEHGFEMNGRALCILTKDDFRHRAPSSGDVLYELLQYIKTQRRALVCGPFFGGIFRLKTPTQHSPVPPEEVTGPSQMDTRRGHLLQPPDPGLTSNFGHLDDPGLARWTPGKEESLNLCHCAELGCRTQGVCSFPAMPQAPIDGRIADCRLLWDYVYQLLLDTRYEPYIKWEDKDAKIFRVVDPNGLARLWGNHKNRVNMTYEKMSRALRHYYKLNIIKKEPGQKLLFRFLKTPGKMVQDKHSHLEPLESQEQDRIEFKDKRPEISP
# Outline: as §1
# ELF5 = target: T11, ELF5 (Homo sapiens, UniProt Q9UKW6-2 1-255); conditions: protein: recombinant; tags: N-terminal GST; dsDNA, one strand shown
# T11 sequence: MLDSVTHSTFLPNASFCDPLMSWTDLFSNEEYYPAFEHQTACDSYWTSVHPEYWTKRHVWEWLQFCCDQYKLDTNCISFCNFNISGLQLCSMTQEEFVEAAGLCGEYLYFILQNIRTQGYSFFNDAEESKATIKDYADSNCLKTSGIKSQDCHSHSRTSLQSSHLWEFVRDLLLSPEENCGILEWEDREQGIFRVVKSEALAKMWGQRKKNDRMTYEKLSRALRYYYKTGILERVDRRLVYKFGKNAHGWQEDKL
# Outline: as §1
# ETV3 = target: T12, ETV3 (Homo sapiens, UniProt P41162-2 1-143); conditions: protein: recombinant; tags: N-terminal GST; dsDNA, one strand shown
# T12 sequence: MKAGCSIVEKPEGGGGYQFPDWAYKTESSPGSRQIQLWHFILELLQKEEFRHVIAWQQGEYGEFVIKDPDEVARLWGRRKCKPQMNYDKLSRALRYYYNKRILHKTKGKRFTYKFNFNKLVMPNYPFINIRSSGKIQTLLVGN
# Outline: as §1
# ETV6 = ETV6 (Homo sapiens, UniProt P41212 1-452); conditions: protein: recombinant; tags: N-terminal GST; dsDNA, one strand shown
# Outline: as §1
# HSF1, sequence (Q00613 whole entry): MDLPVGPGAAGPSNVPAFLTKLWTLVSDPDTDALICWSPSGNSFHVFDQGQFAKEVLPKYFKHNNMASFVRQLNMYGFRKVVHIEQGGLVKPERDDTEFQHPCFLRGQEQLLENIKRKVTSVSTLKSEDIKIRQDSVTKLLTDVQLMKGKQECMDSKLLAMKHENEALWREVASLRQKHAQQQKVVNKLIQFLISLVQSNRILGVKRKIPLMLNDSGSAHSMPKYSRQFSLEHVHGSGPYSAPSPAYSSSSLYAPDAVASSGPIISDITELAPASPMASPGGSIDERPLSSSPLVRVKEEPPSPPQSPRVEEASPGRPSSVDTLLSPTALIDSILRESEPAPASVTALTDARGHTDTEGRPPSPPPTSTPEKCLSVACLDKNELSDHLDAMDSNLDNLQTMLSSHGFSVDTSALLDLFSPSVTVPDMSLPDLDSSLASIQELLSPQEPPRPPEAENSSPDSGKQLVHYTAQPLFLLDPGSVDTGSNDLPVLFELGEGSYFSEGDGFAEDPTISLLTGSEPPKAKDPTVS
# ELF4, sequence (Q99607 whole entry): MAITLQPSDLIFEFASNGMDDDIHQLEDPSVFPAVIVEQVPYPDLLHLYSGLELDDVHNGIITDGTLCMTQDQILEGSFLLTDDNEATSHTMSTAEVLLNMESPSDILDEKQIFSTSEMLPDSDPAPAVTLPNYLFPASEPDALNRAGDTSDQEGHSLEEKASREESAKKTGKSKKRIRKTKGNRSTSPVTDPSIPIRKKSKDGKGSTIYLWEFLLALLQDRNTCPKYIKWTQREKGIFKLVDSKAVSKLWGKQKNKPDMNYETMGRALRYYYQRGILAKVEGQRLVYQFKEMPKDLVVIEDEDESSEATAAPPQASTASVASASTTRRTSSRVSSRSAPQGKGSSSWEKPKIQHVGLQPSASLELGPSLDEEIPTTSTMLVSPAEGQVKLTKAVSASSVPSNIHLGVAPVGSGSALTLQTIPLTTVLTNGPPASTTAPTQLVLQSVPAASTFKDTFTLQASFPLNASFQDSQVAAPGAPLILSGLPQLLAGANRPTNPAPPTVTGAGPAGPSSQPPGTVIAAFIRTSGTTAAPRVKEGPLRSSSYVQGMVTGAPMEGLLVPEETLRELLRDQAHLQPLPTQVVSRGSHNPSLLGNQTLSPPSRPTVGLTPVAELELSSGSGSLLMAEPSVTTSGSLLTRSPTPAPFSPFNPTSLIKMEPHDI
# CRX, sequence (O43186 whole entry): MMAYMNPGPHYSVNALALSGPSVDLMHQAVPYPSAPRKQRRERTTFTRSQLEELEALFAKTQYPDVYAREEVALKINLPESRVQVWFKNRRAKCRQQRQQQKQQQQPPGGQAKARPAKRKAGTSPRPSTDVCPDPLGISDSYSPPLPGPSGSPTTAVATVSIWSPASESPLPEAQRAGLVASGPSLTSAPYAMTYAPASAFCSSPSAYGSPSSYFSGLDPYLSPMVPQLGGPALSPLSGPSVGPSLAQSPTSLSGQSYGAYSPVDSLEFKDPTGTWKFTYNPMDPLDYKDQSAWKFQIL
# ETV1, sequence (P50549 whole entry): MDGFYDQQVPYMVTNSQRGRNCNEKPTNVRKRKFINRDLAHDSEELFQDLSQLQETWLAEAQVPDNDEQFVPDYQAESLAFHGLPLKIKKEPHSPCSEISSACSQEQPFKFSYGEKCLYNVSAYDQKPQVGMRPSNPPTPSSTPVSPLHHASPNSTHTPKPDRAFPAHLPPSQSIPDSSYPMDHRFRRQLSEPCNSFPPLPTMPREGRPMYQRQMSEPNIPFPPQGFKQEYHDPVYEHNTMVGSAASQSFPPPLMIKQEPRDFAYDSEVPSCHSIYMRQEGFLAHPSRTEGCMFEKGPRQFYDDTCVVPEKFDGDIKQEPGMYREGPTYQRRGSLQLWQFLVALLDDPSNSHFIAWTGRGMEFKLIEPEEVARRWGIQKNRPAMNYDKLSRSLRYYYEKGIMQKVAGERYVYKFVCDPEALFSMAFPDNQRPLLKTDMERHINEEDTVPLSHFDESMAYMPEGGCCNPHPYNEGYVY
# ETV6, sequence (P41212 whole entry): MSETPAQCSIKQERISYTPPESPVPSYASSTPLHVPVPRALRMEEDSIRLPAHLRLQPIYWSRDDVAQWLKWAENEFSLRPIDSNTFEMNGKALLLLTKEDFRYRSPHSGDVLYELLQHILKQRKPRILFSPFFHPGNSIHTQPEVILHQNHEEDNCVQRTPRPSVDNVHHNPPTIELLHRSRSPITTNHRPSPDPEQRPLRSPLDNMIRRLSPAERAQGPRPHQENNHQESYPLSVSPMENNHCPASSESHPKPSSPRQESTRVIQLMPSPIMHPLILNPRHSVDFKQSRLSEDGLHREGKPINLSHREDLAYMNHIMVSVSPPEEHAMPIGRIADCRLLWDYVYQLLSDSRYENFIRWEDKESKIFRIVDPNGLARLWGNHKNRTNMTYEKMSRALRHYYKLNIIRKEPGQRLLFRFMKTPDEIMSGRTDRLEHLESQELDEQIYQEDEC
# ETV5, sequence (P41161 whole entry): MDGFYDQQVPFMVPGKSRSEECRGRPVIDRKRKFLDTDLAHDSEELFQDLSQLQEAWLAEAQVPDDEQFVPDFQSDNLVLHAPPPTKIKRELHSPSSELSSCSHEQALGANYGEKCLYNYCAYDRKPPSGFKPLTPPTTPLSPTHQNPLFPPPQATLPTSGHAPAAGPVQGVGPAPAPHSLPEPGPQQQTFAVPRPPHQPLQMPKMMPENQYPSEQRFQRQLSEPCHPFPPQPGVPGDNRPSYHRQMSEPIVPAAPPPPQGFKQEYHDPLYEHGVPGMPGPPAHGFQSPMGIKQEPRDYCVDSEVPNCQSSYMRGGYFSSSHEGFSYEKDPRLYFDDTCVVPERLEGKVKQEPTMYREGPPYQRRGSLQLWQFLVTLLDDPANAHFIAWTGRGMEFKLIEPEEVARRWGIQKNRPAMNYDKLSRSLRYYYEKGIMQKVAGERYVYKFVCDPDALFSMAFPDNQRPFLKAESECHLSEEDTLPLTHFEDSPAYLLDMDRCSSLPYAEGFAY
sequence,measurement,setting,value
TCTACT,binding signal,FEV,"1.39 fold enrichment (6-mer frequency, TF over GST control)"
same,binding signal,ETV5,"1.39 fold enrichment (6-mer frequency, TF over GST control)"
same,binding signal,HSF1,"1.51 fold enrichment (6-mer frequency, TF over GST control)"
same,binding signal,SPIC,"1.51 fold enrichment (6-mer frequency, TF over GST control)"
same,binding signal,ELF4,"1.34 fold enrichment (6-mer frequency, TF over GST control)"
same,binding signal,ELK4,"1.27 fold enrichment (6-mer frequency, TF over GST control)"
same,binding signal,ETV2,"1.31 fold enrichment (6-mer frequency, TF over GST control)"
same,binding signal,ELF3,"1.38 fold enrichment (6-mer frequency, TF over GST control)"
same,binding signal,CRX,"1.45 fold enrichment (6-mer frequency, TF over GST control)"
same,binding signal,ETV1,"1.47 fold enrichment (6-mer frequency, TF over GST control)"
same,binding signal,ERF,"1.42 fold enrichment (6-mer frequency, TF over GST control)"
same,binding signal,ETV3L,"1.51 fold enrichment (6-mer frequency, TF over GST control)"
same,binding signal,ETS2,"1.41 fold enrichment (6-mer frequency, TF over GST control)"
same,binding signal,SPDEF,"1.42 fold enrichment (6-mer frequency, TF over GST control)"
same,binding signal,ETV7,"1.32 fold enrichment (6-mer frequency, TF over GST control)"
same,binding signal,ELF5,"1.37 fold enrichment (6-mer frequency, TF over GST control)"
same,binding signal,ETV3,"1.2 fold enrichment (6-mer frequency, TF over GST control)"
same,binding signal,ETV6,"1.41 fold enrichment (6-mer frequency, TF over GST control)"
